We go through 90 compounds from PubChem BioAssay AID2314 (National Center for Advancing Translational Sciences (NCATS), 2010).

The campaign covered roughly 300,000 compounds. About 37,000 (12%) were called active. Rule as the data show it: active = max response mostly above about 13% (no sharp cut-off); inactive = mostly below about 14%. What follows is part of a selection rich in actives, with near analogues and random picks from the rest.

A short description of the assay: Cycloheximide Counterscreen for Small Molecule Inhibitors of Shiga Toxin. Also: read at 38.3 µM for the half of the compounds with a filed dose; 0% is about no effect. Conditions: cell reporter, cycloheximide protein synthesis inhibition counterscreen; hits give high values. For orientation: The purpose of a counterscreen is to sort out artefacts and off-target activity.
Consider `COc1ccc([N+](=O)[O-])cc1C1NN=C(c2cccc3ccccc23)S1` (stereo not given), for which the max response is -2.19% (inactive). In the case of `COCCCn1c2nc3ccccc3nc2c2c(=O)n(Cc3ccc(Cl)cc3)c(C)nc21` it was 1.89% (inactive); in that of `COCCN(C(=O)C(C)C)c1nnc(-c2ccc(C(C)(C)C)cc2)s1`, 13.2% (inactive).

Take `Cc1c(CN2CCCC(C(=O)c3cccc(Cl)c3)C2)c(=O)n(-c2ccccc2)n1C` (stereo not given): the max response was -3.35% (inactive). For `CN(CCO)c1ccc(/C=N/Nc2nncc3ccccc23)cc1`, the max response was 26.2% (active). `Fc1ccc(-c2csc(-c3ccc(C4SCCS4)cc3)n2)cc1F`: the max response is 8.6% (inactive).

With `CC(=O)C1=C(O)C(=O)N(c2cccnc2)C1c1ccc([N+](=O)[O-])cc1` (stereo not given), the max response is -2.81% (inactive). Consider `Oc1ccc(-c2csc(Nc3cccnc3)n2)cc1`, for which the max response was 33.7% (active).

`Cc1c(OC(C)C(=O)N[C@@H](Cc2ccccc2)C(=O)O)ccc2c3c(c(=O)oc12)CCCC3` (stereo not given in full): the max response is -2.81% (inactive).

Turning to `Cc1cccc(C(=O)N2CCCN(C(=O)c3cccc(C)c3)CC2)c1`, the max response is -1.57% (inactive). As for `CC(=O)Nc1ccc(NC(=O)CN2CCCC(C)C2)c(Cl)c1` (stereo not given), the max response was 22.7% (active). As for `Cc1ccc(C(=O)N/C(=C\c2cn(C)c3ccccc23)C(=O)N2CCN(C)CC2)cc1`, the max response was 1.99% (inactive). For `O=C(NNC(=O)c1ccc(Cl)cc1Cl)c1cccs1` the value was 47.6% (active); for `CSCC(=O)N1CCCC(C(=O)c2cc(F)ccc2F)C1` (stereo not given), 5.48% (inactive); for `CCCN(CC1COc2ccccc2O1)C(=S)Nc1ccc(C)cc1` (stereo not given), -5.79% (inactive). For `COC(=O)c1c(CCl)noc1C(=O)NC(C)C`, the max response is -0.666% (inactive).

As to `COC(=O)CC(=O)N1CCN(c2ccc(Cl)c(Cl)c2)CC1`, the max response was 0.736% (inactive). As to `COc1ccc(CNc2c(CO)cnc3c2cnn3C)cc1`, the max response was 8.91% (inactive). With `CCOCCCNC(=O)c1cn(CC(C)C)c(=O)c2c1c1ccccc1n2C`, the max response is 1.59% (inactive). As for `O=C(CN(c1cc(C(F)(F)F)ccc1Cl)S(=O)(=O)c1ccccc1)NCc1cccnc1`, the max response is -4.73% (inactive). Take `O=C(N/C(=C\c1ccc(O)cc1)C(=O)N1CCCCC1)c1ccccc1`: the max response was -0.421% (inactive).

`CCN(CC)c1ccc2cc(C(N)=O)/c(=N\NC(=O)c3ccncc3)oc2c1`: the max response is 5.35% (inactive). For the compound `Cc1cc(OC(=O)c2ccccc2Cl)ccc1N1C(=O)CCC1=O`, the max response was 43.6% (active).

Consider `CCCCC(=O)Nc1ccccc1N1CCN(c2ccc(F)cc2)CC1`, for which the max response is 5.13% (inactive).

Consider `O=C(Nc1ccccc1)O/N=C1/CCCc2occc21`, for which the max response was 19.6% (active).

With `CC(C)CC(=O)N/C(N)=N/c1nc2ccccc2s1`, the max response was 44.8% (active).

With `Cc1cc(C(=O)OCC(=O)Nc2nccs2)c2ccccc2n1`, the max response was -4.23% (inactive).

Regarding `O=C(CCc1nnc(Cc2ccc3c(c2)OCO3)o1)NCCc1ccccc1Cl`, the max response is 4.94% (inactive). Turning to `COc1cc(OC)c(C(=O)Nc2ccccc2-c2ccccc2)cc1OC`, the max response was -1.49% (inactive). For `Cc1cccc(C(=O)N2CCc3c([nH]c4ccccc34)C2CC(C)C)n1` (stereo not given) the value was 26.8% (active); for `CN(C(=O)CN1C(=O)/C(=C/c2ccc(Cl)cc2)SC1=S)C1CCS(=O)(=O)C1` (stereo not given), -10.5% (inactive). For `CC(=O)Nc1ccc(CC#N)cc1`, the max response is -2.61% (inactive). Take `O=C(N/N=C\c1cc(Br)c(Br)o1)C1COc2ccccc2O1` (stereo not given): the max response was 9.2% (inactive).

With `O=C(CCC(=O)N/N=C/c1ccc(Br)o1)N/N=C/c1ccc(Br)o1`, the max response is -1.8% (inactive). On to `COC(=O)c1ccc(NC(=O)CSc2nnc(C3CC3)n2C)cc1`, for which the max response is -2.61% (inactive). In the case of `Cc1ccc2c(c1)N(C(=O)CCC(=O)NCc1cccnc1)CCO2`, the max response was -2.33% (inactive). For `CCc1cccc(NC(=O)CCCN2C(=O)C(c3ccccc3)Oc3cccnc32)c1` (stereo not given) the value was 11.2% (inactive); for `COC(=O)[C@H](Cc1ccccc1)NC(=O)[C@@H]1C[C@H]1[C@@H](NC(=O)OCc1ccccc1)c1ccccc1`, -3.05% (inactive). For `CCOc1ccc(N/C=C/C(=O)c2ccccc2)cc1` the value was 38.2% (active); for `C/C(N)=C(/C#N)C(=O)COC(=O)c1cc(-c2cccc(Br)c2)nc2ccccc12`, 0.776% (inactive). Consider `O=C(CN1C(=O)CC(c2ccccc2)=Nc2ccccc21)NC1CCCCC1`, for which the max response was -1.57% (inactive). For `CCOC(=O)N1CCN(C(=O)C(=O)Nc2sc3c(c2C#N)CC(C)(C)OC3)CC1`, the max response was -4.16% (inactive). Regarding `Brc1c(CSc2nncc3ccccc23)nc2ccccn12`, the max response was 38.5% (active). Regarding `N#CC1(C#N)C(C(=O)C23CC4CC(CC(C4)C2)C3)C12CCOCC2` (stereo not given), the max response was 2.45% (inactive).

For `CC(=O)NS(=O)(=O)c1ccc(NC(=O)C2C3C=CC(C3)C2C(=O)O)cc1` (stereo not given), the max response is -2.43% (inactive). For `Cc1ccc(C(=O)CSc2ccccc2C(=O)O)cc1` the value was 20.8% (active).

As to `COc1ccccc1NC(=O)N1CCCC1C(=O)NCc1cccs1` (stereo not given), the max response was 4.62% (inactive).

On to `Cc1nnc(NCCO)c2ccccc12`, for which the max response was 4.14% (inactive). For `O=C(Oc1c(-c2ccco2)oc2ccccc2c1=O)c1cccnc1`, the max response was 12.7% (active).

In the case of `Cc1cccnc1NC(=O)Cn1c(=O)oc2ccccc21`, the max response was -0.475% (inactive). In the case of `Cc1cccc(C)c1N1C(=O)CN(Cc2ccccc2)C1=S`, the max response is -2.32% (inactive).

For the compound `CCN(CC)c1ccc(/C=N/NC(=O)CNC(=O)c2cccs2)cc1`, the max response was 19.2% (active).

As for `COCCNC(=O)COc1ccccc1C`, the max response was 0.731% (inactive). For the compound `COc1cc(C(=S)N2CCOCC2)cc(OC)c1OC(=O)c1cc([N+](=O)[O-])c(C)c([N+](=O)[O-])c1`, the max response is -3.02% (inactive).

`CCN(CC)CCCNC(=O)c1cc2c(=O)[nH]c3ccc(C)cc3c2s1`: the max response is 0.225% (inactive).

Regarding `O=C(CSC1=Nc2ccccc2C2=NC(CC(=O)NCc3ccco3)C(=O)N12)NCc1ccco1` (stereo not given), the max response was 6.84% (inactive). In the case of `COCCn1c(SCC(=O)Nc2ccccc2F)nc2c(c1=O)SCC2` it was 8.88% (inactive); in that of `CCN(CC)CCN1C(=O)C(=O)/C(=C(/O)c2ccc(OC)c(OC)c2)C1c1ccccn1` (stereo not given), 17.9% (active). Turning to `O=C(Cc1ccccc1)Nc1cccc(C(=O)N/N=C/c2ccco2)c1`, the max response was 0.305% (inactive). For `COc1cc2c(C(=O)O)c(C)n(C)c2c2ccccc12` the value was -4.45% (inactive); for `Cc1ccccc1-c1nnc(SCC(=O)NCc2ccc3c(c2)OCO3)n1C`, -2.35% (inactive). Turning to `C=CCn1cc(C(=O)NCc2ccc(Cl)cc2)c(=O)c2cc(S(=O)(=O)N(CC)CC)ccc21`, the max response is -6.07% (inactive). For the compound `COc1ccc([N+](=O)[O-])cc1N(CC(O)CN(CC(C)C)CC(C)C)S(=O)(=O)c1ccc(C)cc1` (stereo not given), the max response is 9.04% (inactive). Consider `CC(/C=N/NC(=O)c1ccncc1)=C\c1ccco1`, for which the max response was 10.3% (inactive). On to `CCOC(=O)C1=C(C)NC(=S)NC1c1cccs1` (stereo not given), for which the max response was -2.57% (inactive). For `Cc1ccc(Cl)c(OCC(=O)NN2CCN(C)CC2)c1` the value was -2.49% (inactive); for `Nc1nnnn1CC(=O)N/N=C/c1ccc(-c2cccc(Cl)c2)o1`, 12.6% (inactive).

For the compound `COC(=O)c1cc(C(=O)NC(C)C2CC3CCC2C3)cc([N+](=O)[O-])c1` (stereo not given), the max response is -12.3% (inactive).

On to `COc1cccc(CNS(=O)(=O)c2ccc3c(c2)CC(C)N3C(=O)C2CCC2)c1` (stereo not given), for which the max response was 8.91% (inactive).

As for `COC(=O)Nc1ccc(S(=O)(=O)Nc2cc(OC)nc(OC)n2)cc1`, the max response is 8.38% (inactive). For `CC1CC(C)CN(C(=O)CCNC(=O)Cn2cnc3ccccc3c2=O)C1` (stereo not given), the max response was -4.79% (inactive). Regarding `Cc1ccc(-c2nnc(-n3nnc4ccccc43)c3ccccc23)cc1`, the max response is 9.11% (inactive). Turning to `CCn1cc(C(=O)NCCCN2CCCCCC2)c(=O)c2cc(S(=O)(=O)N3CCc4ccccc4C3)ccc21`, the max response was -1.21% (inactive).

Consider `Cn1c(CCCOc2ccc(Cl)cc2Cl)n[nH]c1=S`, for which the max response was 16.1% (active).

As to `Cc1nn(C(C)C(=O)N2CCOCC2)c(=O)c2nn(-c3ccccc3)c(C)c12` (stereo not given), the max response was -8.4% (inactive). As for `COc1ccc(NS(=O)(=O)c2ccc(Oc3c(C#N)cccc3C#N)cc2)cc1`, the max response is 5.34% (inactive). In the case of `Cc1nn(-c2ccccc2)c(C)c1C(=O)OCC(=O)NC(=O)NC1CCCCC1` it was 2.3% (inactive); in that of `CC(=O)c1ccc(NC(=S)NC(=O)CC(C)C)cc1`, 9.98% (inactive). As to `CC(=O)NCC(=O)NC1CCCc2c1cnn2-c1ccccc1F` (stereo not given), the max response is 5.35% (inactive).

Turning to `CNC(=O)C(=O)N/N=C/c1ccccn1`, the max response was 6.76% (inactive).

With `N#Cc1ccc(OCc2nnc(-c3ccc([N+](=O)[O-])cc3)o2)cc1`, the max response was -2.49% (inactive). With `O=C(Nc1ccccc1Cl)Nn1cnnc1`, the max response is 6.34% (inactive). For the compound `COc1ccc(C(=O)Nc2ncc3c(n2)-c2ccccc2CC3)cc1`, the max response was 1.82% (inactive).

For `CCN(CC)S(=O)(=O)c1ccc(C(=O)N2CCN(C3=NS(=O)(=O)c4ccccc43)CC2)cc1`, the max response is 7.96% (inactive). Consider `COC(=O)CN1C(=O)[C@H]2[C@@H](C3CC3)N3C(=O)CN(Cc4ccc(-c5ccccc5)cc4)C(=O)[C@@]3(Cc3ccccc3)[C@H]2C1=O`, for which the max response is -3.99% (inactive). Take `Cc1nc2ccc(C(=O)N3CCN(c4ccccc4)CC3)cc2s1`: the max response is -1.5% (inactive). For `CC(=O)Nc1ccc(/C=C/C(=O)c2ccccc2)cc1`, the max response is 30.5% (active). For `COc1ccc(N2CCN(C(=O)CNC(=O)c3ccc(Br)o3)CC2)cc1` the value was -1.81% (inactive); for `COc1ccc(N2C(=O)C(CC(=O)Nc3ccc(F)cc3)N(CCc3cccs3)C2=O)cc1` (stereo not given), 8.62% (inactive). In the case of `C=CCn1c(CCNC(=O)c2cccs2)n[nH]c1=S` it was 2.82% (inactive).
